About 620 (52%) of roughly 1,200 compounds were called active.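 The calls were made as follows: active = every separate test run was called active for a drop in luminescence, with AC50 within twice the top valid dose (actives reach about 71 µM in these data); inconclusive = the separate test runs disagree in their calls; inactive = all runs inactive, including signal change in the wrong direction.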 The set was probably picked from earlier hits. Only a sample is shown.
Assay: bead-based luminescence quenchers, dual-tagged ARNT – biochemical, AlphaScreen, cherry-pick, artefact control for ARNT-TACC3 interaction inhibitor project, dose response (AID 651705);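 as to activity change, negative = signal decrease: 0% = neutral control wells with protein and -100% = buffer without protein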
Conditions: His-ARNT PASB-GST AlphaScreen artifact counter-screen; series mostly up to 68 µM; activity change, negative = signal decrease: at the top concentration

Row | Compound | AC50 | activity change, negative = signal decrease
1 | CN(c1ccc(C(=O)N2CCc3ccccc3C2)cc1)S(C)(=O)=O | – | -2.85% (inactive)
2 | O=C(NCCCn1ccnc1)c1cc(-c2ccccc2)on1 | – | -4.56% [at 38 µM] (inactive)
3 | O=C(Nc1cnc2ccccc2c1)c1cc(-c2ccccc2)on1 | – | -4.59% [at 38 µM] (inactive)
4 | COc1ccc2ccccc2c1CNCc1ccccn1 | – | -24.4% (inactive)
5 | C[C@@H]1CN([C@@H](C)CO)C(=O)c2cc(NS(=O)(=O)c3cccs3)ccc2O[C@H]1CN(C)CC1CCCCC1 | – | -5.29% [at 38 µM] (inactive)
6 | O=C(COc1ccccc1F)Nc1nc(-c2ccccn2)cs1 | 54.1 µM (active) | –
7 | CCN(CC)CCOc1ccc2c(c1)C(=NNC(=O)c1ccccn1)c1cc(OCCN(CC)CC)ccc1-2 | 69.6 µM (active) | –
8 | COCCNC(=O)Cn1cc(C(=O)c2cccs2)c2ccccc21 | – | -2.7% (inactive)
9 | Cn1c(-c2ccccc2)cnc1NC(=O)c1cc(-c2ccccc2)on1 | 40.5 µM (active) | –
10 | COc1ccccc1Nc1nc(N)nc(CN(C)C2CCCCC2)n1 | – | -22.6% (inactive)
11 | CCN(/N=C/c1ccccc1)c1cc(=O)n(C)c(=O)[nH]1 | – | 1.26% (inactive)
12 | CCOC(=O)c1ccc(Nc2cc3ccccc3c(=O)[nH]2)cc1 | – | -19.3% (inactive)
13 | CCN(C(=O)Cc1nc(N)n[nH]1)C1(C(=O)Nc2ccccc2)CCCCC1 | – | -14.5% (inactive)
14 | CCOc1cc(N2CCOCC2)c(OCC)cc1NC(=O)COc1cccc2cccnc12 | 36.5 µM (active) | –
15 | CCN1CCN(C(c2cccnc2)c2cc(Cl)c3cccnc3c2O)CC1 (stereo unspecified) | 23.8 µM (active) | –
16 | Cn1c(=NC(=O)c2cnccn2)sc2ccccc21 | – | -2.58% (inactive)
17 | O=C(CN1C(=O)C2C3C=CC(C3)C2C1=O)Nc1nc(-c2ccccn2)cs1 (stereo unspecified) | 47.6 µM (active) | –
18 | Cc1c(CC(=O)NCCCCCC(=O)O)c(=O)oc2cc3occ(-c4ccccc4)c3cc12 | – | -32.8% (inactive)
19 | Oc1ccc(Br)cc1/C=N/Nc1ccccn1 | 56.5 µM (active) | –
20 | O=C(CN1C(=O)COc2ccccc21)Nc1ccc(F)cc1 | 13.5 µM (active) | –
21 | CCOC(=O)N1CCN(C(c2cccnc2)c2ccc3cccnc3c2O)CC1 (stereo unspecified) | 18 µM (active) | –
22 | C[C@@H]1CN([C@H](C)CO)C(=O)Cc2cc(NC(=O)Nc3cccc4ccccc34)ccc2O[C@@H]1CN(C)Cc1ccc(C(=O)O)cc1 | – | -5.56% [at 38 µM] (inactive)
23 | C/C(=N\NC(=O)Cc1ccc(Cl)cc1)c1ccccn1 | 59.3 µM (active) | –

Row | Compound | AC50 | activity change, negative = signal decrease
24 | O=S(=O)(c1ccccc1)N1C[C@@H]2[C@H](c3ccccc31)[C@H](CO)N2Cc1ccccn1 | 65.5 µM (active) | –
25 | Cc1ccccc1CSc1nnc(-c2ccccn2)n1N | – | -19.5% (inactive)
26 | Cc1c(CC(=O)NCC(=O)NCC(=O)O)c(=O)oc2cc3oc4c(c3cc12)CCCC4 | – | -7.24% (inactive)
27 | Oc1c(CN2CCN(c3ccc(F)cc3)CC2)cc(Cl)c2cccnc12 | 10.2 µM (active) | –
28 | Cc1ccc(S(=O)(=O)n2oc(=O)c(C3CCCCC3)c2N)cc1 | 42.3 µM (active) | –
29 | c1ccc(-c2cn3c(n2)CCc2ccc4cccnc4c2-3)cc1 | – | -27.6% (inactive)
30 | O=C1c2cccc3cccc(c23)C(=O)N1CCCCCc1n[nH]c(=S)o1 | – | -29.9% (inactive)
31 | O=S(=O)(N[C@@H]1CC[C@@H](CCn2cc(-c3ccccn3)nn2)O[C@@H]1CO)c1cccc(Cl)c1 | 41.9 µM (active) | –
32 | CC(=O)/C(=N\Nc1ccc(Cl)cc1Cl)Sc1cccc2cccnc12 | 7.85 µM (active) | –
33 | CC(NC(=O)c1ccco1)C(=O)Nc1nc(-c2ccccn2)cs1 (stereo unspecified) | 31.7 µM (active) | –
34 | CCN(CC)c1ccc(/C=N/NC(=O)c2cnccn2)c(O)c1 | – | -14.3% (inactive)
35 | COc1ccc(Cc2nnc(N/N=C/c3ccccc3O)[nH]c2=O)cc1OC | 6.44 µM (active) | –
36 | O=C(CSc1ccc(-c2ccccn2)nn1)Nc1ccccc1 | 10.4 µM (active) | –
37 | Cc1ccc(NC(=O)c2cc(-c3ccccc3)on2)cn1 | – | 2.04% [at 38 µM] (inactive)
38 | Oc1cccc(/C=N/Nc2ccc(Cl)nn2)c1O | 10.2 µM (active) | –
39 | COc1cc(C2C(C#N)=C(N)Oc3n[nH]c(-c4ccccn4)c32)cc(OC)c1OC (stereo unspecified) | – | -7.09% (inactive)
40 | CC[C@]1(O)CC2CN(CCc3c([nH]c4ccccc34)[C@@](C(=O)OC)(c3cc4c(cc3OC)N(C=O)[C@H]3[C@@](O)(C(=O)OC)[C@H](OC(C)=O)[C@]5(CC)C=CCN6CC[C@]43[C@@H]65)C2)C1 (stereo partly specified) | – | -11% (inactive)
41 | CCn1cc(/C=C2/SC(=S)NC2=O)c(C)n1 | – | -7.76% (inactive)
42 | CC(C(=O)Nc1ccc(O)c(C(=O)O)c1)N1C(=O)/C(=C/c2cccs2)SC1=S (stereo unspecified) | – | -21.1% (inactive)
43 | O=C(N[C@@H]1CC[C@H](CCn2cc(-c3ccccn3)nn2)O[C@@H]1CO)c1ccccc1 | 37.6 µM (active) | –
44 | c1ccc(-c2nnc(-c3ccccn3)nc2Nc2nc3ccccc3s2)cc1 | 1.9 µM (active) | –
45 | Cc1c(NC(=O)CSc2cccc3cccnc23)c(=O)n(-c2ccccc2)n1C | 32.1 µM (active) | –
46 | COC(=O)CC1=NN(c2nc(C)cc(C)n2)C(=O)C1 | – | 2.68% (inactive)
